# This is a sample that favours compounds with a hit; in the whole collection about 22% have one here.
# E-sel TNF inh – blocks E-selectin expression induced by TNF alpha; HUVEC TNFa-induced E-selectin immunofluorescence, high content; inhibition, % at 2 µM; 0.71% of 120,000 active; AID 1246;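 active = inhibition above the batch mean plus 3 SD, and confirmed as a hit on visual image review, cut at about 43% in these data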
# F-actin modifier – modifiers of cytoskeleton assembly | inhibition, % at 2 µM | HUVEC TNFa F-actin phalloidin imaging, high content | 0.18% of 91,000 active;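 active = inhibition above the batch mean plus 3 SD and confirmed as a hit by visual image inspection, cut at about 30% in these data, passing the limit was not always enough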
# CYP2C19 act – cytochrome P450 2C19 (human) activation; activation factor at 5 µM; P33261; AID 1025; recombinant CYP2C19, luciferin-H EGE luminescence; stronger effect = higher value; 0 = fully inhibited enzyme, 1 = untreated enzyme; 96,000 tested, under 10 active;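 active = activation factor of at least 2 at 5 µM in the primary screen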
# Target sequence (P33261 whole entry, looked up): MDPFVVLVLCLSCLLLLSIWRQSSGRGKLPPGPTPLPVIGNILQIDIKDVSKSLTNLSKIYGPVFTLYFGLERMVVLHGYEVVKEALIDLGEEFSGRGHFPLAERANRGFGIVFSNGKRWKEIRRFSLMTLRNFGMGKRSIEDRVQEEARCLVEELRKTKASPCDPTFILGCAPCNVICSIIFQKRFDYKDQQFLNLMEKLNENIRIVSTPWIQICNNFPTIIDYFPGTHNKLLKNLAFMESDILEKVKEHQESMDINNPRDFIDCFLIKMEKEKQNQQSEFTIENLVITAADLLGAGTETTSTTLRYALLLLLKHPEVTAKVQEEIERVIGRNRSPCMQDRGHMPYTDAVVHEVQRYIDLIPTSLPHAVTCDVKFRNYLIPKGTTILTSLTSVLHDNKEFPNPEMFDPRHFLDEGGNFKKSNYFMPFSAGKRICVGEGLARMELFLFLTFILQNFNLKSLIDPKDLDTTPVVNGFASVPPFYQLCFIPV
# CYP2C19 inhib – blocks human cytochrome P450 2C19 | P33261 | CYP2C19 Supersomes, luciferin-H EGE luminescence, 30 min | 21% of 96,000 active | inhibition, % at 5 µM;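 active = CYP2C19 inhibition above a set limit at 5 µM in the primary screen, cut at about 50% in these data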
# CYP2C9 inhib – blocks human cytochrome P450 2C9 | P11712 | CYP2C9 Supersomes, luciferin-H conversion, luminescence | inhibition, % at 5 µM | 20% of 96,000 active | AID 777;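 active = blocking of liver enzyme CYP2C9 beyond about 50% at 5 µM, limit read from the data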
# CYP2C9 activ – CYP2C9 (human) activation; P11712; recombinant CYP2C9, luciferin-H conversion, luminescence; stronger effect = higher value; factor 1 = untreated enzyme, 0 = blocked; activation factor at 5 µM; 1.4% of 96,000 active;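 active = activation factor of 2 or more for CYP2C9 at a 5 µM dose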
# A number is an active result; i = inactive; ? = inconclusive; nt = no result shown.
SMILES,E-sel TNF inh,F-actin modifier,CYP2C19 act,CYP2C19 inhib,CYP2C9 inhib,CYP2C9 activ
CC(NC(=O)c1ccccc1NC(=O)c1ccco1)c1ccccc1 (stereo not given),i,i,i,i,69.6,i
O=C(c1ccc(F)cc1)c1c[nH]c(C(=O)NCCCN2CCOCC2)c1,nt,i,i,i,i,i
Fc1ccc(-n2[nH]nnc2=S)cc1N1CCCC1,nt,?,i,i,50,i
COC(=O)c1ccccc1NC(=S)NC(NC(=O)COc1ccccc1)C(Cl)(Cl)Cl (stereo not given),i,i,i,i,i,i
CCOc1ccc2c(c1)C(C)=CC(C)(C)N2C(=O)Nc1ccccc1,i,i,i,61,i,i
COc1ccccc1NS(=O)(=O)c1cc(N/C(=N\S(=O)(=O)c2ccccc2)c2ccc(F)cc2)ccc1Cl,i,nt,nt,nt,nt,nt
CCOC(=O)c1c(N2C(=O)Nc3cc(Cl)c(Cl)cc3N2O)sc2c1CCCCC2,i,i,i,i,70,i
Cc1ccc(S(=O)(=O)N(C)CC(=O)Nc2cccc(C)n2)cc1,i,i,i,i,i,i
c1ccc(OCc2nn3c(-c4cccnc4)nnc3s2)cc1,i,nt,i,i,i,i
CCn1c(Cc2cccn2C)nnc1SCC(=O)c1ccc(C)cc1,i,i,i,i,i,i
CCCn1nc2cc(C(=O)NCCc3ccc(C)cc3)ccc2c1OCC,i,i,i,i,i,i
COC(=O)c1ccccc1COn1c(=O)c(C)[n+]([O-])c2ccccc21,nt,i,i,i,i,i
C=CCNC(=O)c1ccc(Sc2ccccc2)c([N+](=O)[O-])c1,i,i,i,76,70,i
CCN(CC)c1ccc(C(=O)Nc2cccc(F)c2)cc1,i,i,i,64,i,i
Cc1ccc(S(=O)(=O)N2Cc3ccccc3CC2C(=O)Nc2cc(C)on2)cc1 (stereo not given),i,i,i,83,85,i
N#CC1=C(N)OC2=C(C(=O)CC(c3ccccc3)C2)C1c1ccoc1 (stereo not given),i,nt,nt,nt,nt,nt
COc1ccc(C)cc1S(=O)(=O)NCCC1=CCCCC1,i,i,i,i,i,i
CCOC(=O)c1sc(NC(=O)CSc2n[nH]c(-c3ccncc3)n2)c(C#N)c1C,i,i,i,i,50.6,i
Cc1ccc(CNCC(O)(c2ccccc2)c2ccc(Cl)cc2)cc1 (stereo not given),67,nt,nt,nt,nt,nt
O=C(Cn1cccc1C(=O)c1ccccc1)NCc1ccco1,nt,i,i,i,i,i
COc1cc2c(cc1OC)C(C)N(C(=O)c1cc3c(=O)oc4ccc(C)cc4c3s1)CC2 (stereo not given),i,nt,nt,nt,nt,nt
COCCN1C(=O)N[C@@H](c2ccco2)C(C(C)=O)=C1C,i,nt,nt,nt,nt,nt
CCOc1ccc(CCNC(=O)Cc2nn[nH]n2)cc1OCC,i,nt,i,i,i,i
COC(=O)c1cccc(Cn2cc([N+](=O)[O-])cn2)c1,i,nt,nt,nt,nt,nt
Cc1ccc(C(c2nnnn2C(C)(C)C)N(Cc2ccco2)Cc2cccs2)cc1 (stereo not given),i,nt,i,i,75.9,i
SMILES,E-sel TNF inh,F-actin modifier,CYP2C19 act,CYP2C19 inhib,CYP2C9 inhib,CYP2C9 activ
CCOC(=O)c1nnc(-c2ccccc2)nc1NCc1ccccc1,i,i,i,i,i,i
O=C1CS/C(=N/N=C/c2cccs2)N1,i,nt,nt,nt,nt,nt
Fc1ccc(NC(=S)N2N=CCC2c2ccccc2)cc1 (stereo not given),i,i,i,64,i,i
COCCNC(=O)c1onc(CSc2ccc(C)c(C)c2)c1C(=O)O,i,i,i,i,i,i
Cc1ccc(NC(=O)CN(C)S(=O)(=O)c2cccc3nsnc23)cc1,i,i,i,i,77.0,i
Cc1nnc(NC(=O)C2CCCN(S(=O)(=O)c3ccccc3C(F)(F)F)C2)s1 (stereo not given),i,i,i,51,62,i
CC1CCCC(NC2CCCCNC2=O)C1 (stereo not given),nt,i,i,i,i,i
COc1ccc(-c2nn3c(COc4ccccc4)nnc3s2)cc1OC,i,nt,i,i,58,i
NC(=O)C1CCN(CCC(=O)Nc2cccc(Cl)c2)CC1,nt,nt,i,i,i,i
Cc1cc(C)cc(OCC(=O)Nc2ccc(N3CCN(C(=O)c4ccco4)CC3)cc2)c1,i,i,i,i,i,i
Cc1ccnc(Sc2ccc([N+](=O)[O-])cc2[N+](=O)[O-])n1,i,i,i,77,i,i
Cc1nn2c(-n3ccnc3)c3c(nc2c1-c1ccccc1)CCC3,nt,i,i,96,63,i

# Screening data from PubChem.
